The record followed here is publication PMC3218832.

Test in all cases: protein binding microarray; high values mean tight binding
What all share (conditions): dsDNA, one strand shown

Assay [1] concerns the target RELARELA (p65 homodimer) (Homo sapiens, UniProt Q04206 1-307).
For assay [2], the target named is p50p50 homodimer (Homo sapiens, UniProt P19838 7-356).
For assay [3], the target named is T1, p52p52 homodimer (Homo sapiens, UniProt Q00653 4-332).
T1 sequence: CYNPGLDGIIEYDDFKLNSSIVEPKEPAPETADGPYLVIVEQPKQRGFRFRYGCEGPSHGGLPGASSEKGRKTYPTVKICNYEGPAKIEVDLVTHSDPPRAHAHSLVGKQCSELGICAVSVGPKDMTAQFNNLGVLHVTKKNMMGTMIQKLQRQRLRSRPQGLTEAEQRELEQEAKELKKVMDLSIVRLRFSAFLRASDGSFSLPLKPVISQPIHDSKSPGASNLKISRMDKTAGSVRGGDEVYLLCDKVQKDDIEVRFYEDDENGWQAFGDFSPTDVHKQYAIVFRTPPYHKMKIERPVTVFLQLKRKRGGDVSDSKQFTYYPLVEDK

The target of assay [4] is RELA (p65) subunit of heterodimer;p50 subunit (Homo sapiens;Homo sapiens, UniProt Q04206;P19838 1-307;7-356).
The target in assay [5] is RELA (p65) subunit of heterodimer;p52 subunit (Homo sapiens;Homo sapiens, UniProt Q04206;Q00653 1-307;4-332).
Assay [6] deals with RELB subunit;p50 subunit (Homo sapiens;Homo sapiens, UniProt Q01201;P19838 120-401;7-356).
Assay [7] concerns the target T2, RELB subunit;p52 subunit (Homo sapiens;Homo sapiens, UniProt Q01201;Q00653 120-401;4-332).
T2 sequence 1: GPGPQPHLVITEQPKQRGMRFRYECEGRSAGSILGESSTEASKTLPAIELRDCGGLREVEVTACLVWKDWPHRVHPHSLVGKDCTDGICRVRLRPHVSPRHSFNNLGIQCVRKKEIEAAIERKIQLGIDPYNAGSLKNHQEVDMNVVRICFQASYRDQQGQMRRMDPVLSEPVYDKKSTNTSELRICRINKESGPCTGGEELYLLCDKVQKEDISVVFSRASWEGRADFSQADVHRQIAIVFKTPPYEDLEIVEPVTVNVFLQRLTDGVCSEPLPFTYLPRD
T2 sequence 2: T1 sequence

Assay [8] concerns the target C-Rel subunit;p50 subunit (Homo sapiens;Homo sapiens, UniProt Q04864;P19838 1-285;7-356).
Assay [9] has as its target T3, C-Rel subunit;p52 subunit (Homo sapiens;Homo sapiens, UniProt Q04864;Q00653 1-285;4-332).
T3 sequence 1: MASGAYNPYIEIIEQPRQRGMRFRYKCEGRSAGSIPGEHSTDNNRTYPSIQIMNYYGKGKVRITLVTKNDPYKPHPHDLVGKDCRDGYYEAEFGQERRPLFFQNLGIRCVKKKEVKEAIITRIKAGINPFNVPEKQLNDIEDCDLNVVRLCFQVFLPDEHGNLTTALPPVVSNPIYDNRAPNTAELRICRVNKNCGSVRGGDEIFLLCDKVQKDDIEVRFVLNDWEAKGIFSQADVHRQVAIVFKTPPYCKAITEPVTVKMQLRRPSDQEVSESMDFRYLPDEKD
T3 sequence 2: T1 sequence

p50p50 homodimer, sequence (P19838 7-356): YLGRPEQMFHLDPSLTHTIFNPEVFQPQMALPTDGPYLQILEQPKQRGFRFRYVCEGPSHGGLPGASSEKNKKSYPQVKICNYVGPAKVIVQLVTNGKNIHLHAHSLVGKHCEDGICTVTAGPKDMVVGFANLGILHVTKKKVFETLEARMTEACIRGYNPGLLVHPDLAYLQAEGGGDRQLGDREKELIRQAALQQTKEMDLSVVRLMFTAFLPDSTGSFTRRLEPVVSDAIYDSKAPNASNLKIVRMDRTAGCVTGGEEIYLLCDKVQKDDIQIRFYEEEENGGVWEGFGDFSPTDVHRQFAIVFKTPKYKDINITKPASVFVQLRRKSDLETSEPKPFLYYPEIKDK
RELARELA (p65 homodimer), sequence (Q04206 1-307): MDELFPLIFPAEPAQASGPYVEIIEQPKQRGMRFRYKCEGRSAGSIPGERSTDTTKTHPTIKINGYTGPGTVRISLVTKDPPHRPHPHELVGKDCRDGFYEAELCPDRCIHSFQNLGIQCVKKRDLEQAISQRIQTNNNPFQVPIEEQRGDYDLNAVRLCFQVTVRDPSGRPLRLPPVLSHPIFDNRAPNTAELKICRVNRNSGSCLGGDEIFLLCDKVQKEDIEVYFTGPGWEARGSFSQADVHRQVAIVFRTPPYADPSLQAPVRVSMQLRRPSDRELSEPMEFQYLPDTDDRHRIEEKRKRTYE
RELA (p65) subunit of heterodimer;p50 subunit, sequence (Q04206 1-307, chain 1 of 2): as the sequence (Q04206 1-307) above
RELA (p65) subunit of heterodimer;p50 subunit, sequence (P19838 7-356, chain 2 of 2): as the sequence (P19838 7-356) above

Consider AGGTAATTCCT, for which the binding signal in assay [1] came to 1.47 z-score; in assay [2] it was 0.62 z-score; in assay [3], 1.15 z-score; in assay [4], 0.471 z-score; in assay [5], 0.62 z-score; in assay [6], 0.351 z-score. For the same sequence, the binding signal in [7] came out at 0.553 z-score; in assay [8], 0.224 z-score; in assay [9], 0.709 z-score.

Regarding GGAGGCGCCCC, the binding signal in [1] was -0.259 z-score; in assay [2] it was -0.0933 z-score; in assay [3], -0.0824 z-score; in assay [4], -0.062 z-score; in assay [5], 0.0158 z-score; in [6], 0 z-score. The binding signal in assay [7] was 0.214 z-score; in [8], -0.156 z-score; in assay [9] it was -0.0409 z-score.

Take AGAAGGCCCCT: the binding signal is -0.756 z-score in assay [1]; 0.412 z-score in [2]; 0.0419 z-score in assay [3]; 0.306 z-score in assay [4]; 0.149 z-score in assay [5]; 0.0369 z-score in assay [6]. The binding signal in assay [7] was 0.0992 z-score; in assay [8] it was -0.139 z-score; in assay [9], 0.0154 z-score.

In the case of CAATTCCCCCC, the binding signal is 1.09 z-score in assay [1]; 1.66 z-score in assay [2]; 1.93 z-score in [3]; 2.3 z-score in assay [4]; 1.94 z-score in [5]; 2.19 z-score in assay [6]. Further, the binding signal in [7] came to 2.34 z-score; in assay [8], 1.94 z-score; in [9], 1.85 z-score.

For CAATTTATCCT, the binding signal in assay [1] was -0.0381 z-score; in assay [2], -0.676 z-score; in assay [3] it was -0.566 z-score; in [4], -0.744 z-score; in assay [5] it was -0.71 z-score; in [6] it was -0.801 z-score. The results for the binding signal in assay [7], in [8] and in assay [9] were -0.64 z-score, -1.1 z-score and -0.673 z-score, respectively.

Take GAGTTAATCCC: the binding signal in assay [1] was 0.0777 z-score; in assay [2] it was -0.527 z-score; in assay [3], -0.147 z-score; in assay [4], -0.451 z-score; in assay [5], -0.217 z-score; in [6], -0.125 z-score. For the same sequence, the binding signal in assay [7] is -0.157 z-score; in assay [8], -0.186 z-score; in assay [9] it was -0.227 z-score.

Consider AGATAGTTCCC, for which the binding signal in [1] is 0.521 z-score; in [2], -0.317 z-score; in assay [3], -0.177 z-score; in assay [4] it was -0.261 z-score; in assay [5], -0.107 z-score; in assay [6], -0.129 z-score. Also, the binding signal in assay [7] was -0.286 z-score; in [8], -0.0396 z-score; in [9], -0.0868 z-score.

AAAGATGTCCC: the binding signal in [1] is 0.336 z-score; in assay [2] it was 0.646 z-score; in assay [3], 0.345 z-score; in assay [4] it was 0.492 z-score; in [5] it was 0.185 z-score; in [6], 0.741 z-score. Moreover, the binding signal in assay [7] is 0.487 z-score; in assay [8] it was 0.497 z-score; in assay [9] it was -0.0919 z-score.

For the sequence AGGTTCGCCCT, the binding signal in assay [1] was -0.645 z-score; in assay [2] it was -1.28 z-score; in assay [3] it was -0.726 z-score; in assay [4], -0.876 z-score; in [5] it was -0.838 z-score; in [6], -0.727 z-score. In addition, the binding signal in assay [7] is -0.728 z-score; in assay [8] it was -1.03 z-score; in [9] it was -0.838 z-score.

AGATGAATCCT: the binding signal in assay [1] was -0.706 z-score; in [2], -1.32 z-score; in assay [3], -0.542 z-score; in [4], -1 z-score; in [5], -0.972 z-score; in [6], -1.28 z-score. For the same sequence, the binding signal is -1.16 z-score in [7], -1.39 z-score in assay [8] and -0.907 z-score in assay [9].

Consider AAAAATTCCCC, for which the binding signal in assay [1] was found to be 3.28 z-score; in assay [2], 1.42 z-score; in assay [3], 2.98 z-score; in [4] it was 2.27 z-score; in assay [5] it was 2.54 z-score; in [6] it was 2.96 z-score. Also, the binding signal in [7] stood at 2.46 z-score; in [8] it was 2.04 z-score; in assay [9], 2.78 z-score.

With CGGTAGTCCCC, the binding signal in [1] was 0.678 z-score; in [2], 1.22 z-score; in assay [3], 1.51 z-score; in [4], 1.43 z-score; in assay [5], 1.31 z-score; in [6], 1.05 z-score. Besides, the binding signal in [7] was 1.33 z-score; in [8], 1.12 z-score; in assay [9] it was 1.42 z-score.

Take AGATGCGCCCT: the binding signal in assay [1] was -0.621 z-score; in assay [2], -1.13 z-score; in assay [3], -0.603 z-score; in assay [4], -0.768 z-score; in [5] it was -0.721 z-score; in [6] it was -1.01 z-score. The binding signal in assay [7] was -0.804 z-score; in [8], -1.47 z-score; in [9], -0.758 z-score.

CGAGGCTTCCT: the binding signal is -0.994 z-score in [1]; -2.47 z-score in [2]; -0.827 z-score in [3]; -1.09 z-score in assay [4]; -1.19 z-score in assay [5]; -1.31 z-score in assay [6]. Besides, the values for the binding signal in assay [7], in assay [8] and in assay [9] were -1.05 z-score, -1.49 z-score and -1.05 z-score, respectively.

For the sequence AGAAACGTCCT, the binding signal in assay [1] is -0.192 z-score; in [2], -1.17 z-score; in assay [3] it was -0.534 z-score; in assay [4] it was -0.997 z-score; in assay [5] it was -0.794 z-score; in assay [6] it was -0.947 z-score. The figures for the binding signal in assay [7], in assay [8] and in assay [9] were -0.798 z-score, -1.13 z-score and -0.812 z-score, respectively.
